Only a selection was taken, and hits are over-represented in it overall.
Measles inh = inhibitors of measles virus growth in infected cells; z-score (no concentration beside the values); actives 0.1% (n = 33,000); infected Vero cells, GFP fluorescence, 64 h; stronger effect = lower value; AID 745; in the data active = z-score below about -3
An asterisk follows results filed as active.

SMILES	Measles inh
Nc1[nH]ncc1[N+](=O)[O-]	-0.08
COc1ccc(C=Cc2nc3ccccc3c(=O)n2-c2ccc(C)cc2C)cc1	0.2
Cc1ccc(-n2c(C=Cc3cccc(F)c3)nc3ccccc3c2=O)c(C)c1	-3.2*
Cc1ccc(-n2c(C=Cc3ccccc3)nc3ccccc3c2=O)c(C)c1	-0.69
O=C1C2C3C=CC(O3)C2C(=O)N1c1ccc(Br)cc1 (stereo unspecified)	-0.58

Source: PubChem (Emory University Molecular Libraries Screening Center)
